# Gli-Sufu antag = Gli-Sufu pathway antagonists, primary screen, luciferase luminescence, Sufu-KO-LIGHT cells, uHTS. inhibition, % at 5 µM. hit rate 0.74% among 340,000. AID 588413, 2011. Sufu-KO-LIGHT fibroblasts, Gli luciferase reporter luminescence;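 active = inhibition above about 55%, limit read from the data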
# Beta apoptosis = inhibitors of cytokine-induced beta cell apoptosis, primary screen, luminescence. INS-1E cytokine-induced death, ATP luminescence, 48 h; percent of positive-control rescue, neutral wells zero. protection from apoptosis, % (test concentration not listed). hit rate 0.8% among 300,000;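 active = Every replicate reaches about 75%, or at least half do and their mean reaches it too, limit read from the data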;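 also: higher means more ATP so stronger rescue from cytokine killing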
# Jurkat NFkB inh = inhibitors of induced NF-kB luciferase reporter, primary screen, TCR NF-kB activation inhibitor project, cell-based, luminescence, uHTS; inhibition, % at 4 µM; AID 435003, 2010; hit rate 0.53% among 330,000; Jurkat, PMA/ionomycin-induced NF-kB luciferase reporter; in the data active = inhibition above about 50%
# Mdm2-MdmX inh = inhibitors of human Mdm2-MdmX association, primary screen, cell-based, luminescence, split luciferase, SaOS-2, uHTS; SaOS-2 split-luciferase Mdm2/MdmX complementation; inhibition, % at 8 µM; hit rate 3% among 330,000; Protein Mdm4 (Homo sapiens) + E3 ubiquitin-protein ligase Mdm2 (Homo sapiens), …;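 active = inhibition of at least 50% at 8 µM in the primary screen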
# Target sequence (O15151 whole entry, looked up): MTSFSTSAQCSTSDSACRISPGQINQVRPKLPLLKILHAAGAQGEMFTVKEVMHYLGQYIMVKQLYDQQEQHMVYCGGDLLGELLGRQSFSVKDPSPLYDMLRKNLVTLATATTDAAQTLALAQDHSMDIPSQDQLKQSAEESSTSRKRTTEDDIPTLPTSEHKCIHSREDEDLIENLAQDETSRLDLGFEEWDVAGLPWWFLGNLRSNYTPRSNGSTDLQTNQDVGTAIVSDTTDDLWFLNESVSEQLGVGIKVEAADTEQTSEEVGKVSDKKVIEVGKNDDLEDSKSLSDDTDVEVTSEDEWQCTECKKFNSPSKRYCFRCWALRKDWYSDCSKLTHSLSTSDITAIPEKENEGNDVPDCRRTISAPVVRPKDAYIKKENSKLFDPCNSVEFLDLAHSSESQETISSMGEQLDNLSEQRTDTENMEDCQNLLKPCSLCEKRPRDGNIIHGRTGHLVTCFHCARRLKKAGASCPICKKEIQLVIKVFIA
# Target sequence (Q00987 whole entry, looked up): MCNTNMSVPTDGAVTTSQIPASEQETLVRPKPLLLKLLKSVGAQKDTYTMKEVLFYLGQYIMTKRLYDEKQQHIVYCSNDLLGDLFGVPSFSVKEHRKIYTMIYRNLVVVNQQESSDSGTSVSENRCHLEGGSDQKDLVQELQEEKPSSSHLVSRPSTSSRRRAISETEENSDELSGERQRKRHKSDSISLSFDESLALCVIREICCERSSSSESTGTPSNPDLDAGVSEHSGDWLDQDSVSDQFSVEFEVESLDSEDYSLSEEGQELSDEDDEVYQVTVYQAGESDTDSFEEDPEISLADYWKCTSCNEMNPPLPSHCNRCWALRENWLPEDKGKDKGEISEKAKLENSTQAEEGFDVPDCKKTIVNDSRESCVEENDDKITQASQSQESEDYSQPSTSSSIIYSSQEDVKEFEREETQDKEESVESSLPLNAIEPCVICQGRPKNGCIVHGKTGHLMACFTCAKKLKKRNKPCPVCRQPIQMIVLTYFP
# 697 NFkB inh = inhibitors of PMA/ionomycin-induced NF-kB reporter, 697 cells, primary screen, B-cell NF-kB inhibitor project, cell-based, luminescence, uHTS; 697 B-cell NF-kB luciferase reporter, 16 h; inhibition, % at 4 µM; hit rate 0.33% among 330,000; in the data active = inhibition above about 35%
# Mdm2-MdmX conf = Mdm2-MdmX complex disruptors, retested hits, confirmation, luminescence, single concentration; shares compounds with Mdm2-MdmX inh; Mdm2-MdmX binding, luminescent assay; inhibition, % at 8 µM; hit rate 55% among 10,000; in the data active = inhibition above about 40%
# FLuc counter = full-length luciferase signal inhibition, confirmation, counter-screen for Mdm2/MdmX interaction inhibitor project, cell-based, single concentration, SaOS-2; hit rate 77% among 6,200; shares compounds with Mdm2-MdmX inh; inhibition, % at 8 µM; SaOS-2 full-length luciferase counterscreen, luminescence; AID 504607, 2011;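 active = mean inhibition at 8 µM reaching about 37%, which flags the compound as non-specific, limit read from the data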;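 also: p53-null SaOS-2 cells with luciferase driven by a doxycycline-inducible promoter; compound on cells about two nights before reading with doxycycline added after day one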
# Numbers stand for hits; 0 = inactive; - = no result shown. An excerpt weighted towards active compounds, which were near 4% of everything screened.
SMILES,Gli-Sufu antag,Beta apoptosis,Jurkat NFkB inh,Mdm2-MdmX inh,697 NFkB inh,Mdm2-MdmX conf,FLuc counter
CCc1ccc(NC(=O)CN(CC(=O)Nc2ccc(CC)cc2)CC(C)O)cc1 (centres undefined),0,0,0,0,0,-,-
COc1cc2cc(CN(CCc3ccccc3C)C(=S)NCCCN3CCOCC3)c(=O)[nH]c2cc1OC,0,0,0,52,0,0,-
CCc1nc(CN2CCN(Cc3ccc(F)c(F)c3)C(CCO)C2)c(C)[nH]1 (centres undefined),0,0,0,0,0,-,-
Cc1cccn2c(=O)c3cc(C(=O)NCCN4CCOCC4)c(=N)n(Cc4ccc(F)cc4)c3nc12,0,0,0,81,0,78,0
COc1ccc(CCNC(=O)c2ccccc2NC(=O)CN2CCN(c3ccccc3O)CC2)cc1,0,-,0,53.9,0,44.8,97.0
CSc1cccc(N2CC(C(=O)Nc3cccc(S(=O)(=O)N4CCCC4)c3)CC2=O)c1 (centres undefined),0,0,0,0,0,-,-
Cc1ccc(C(C)C)c(OCc2nn(CC(=O)c3ccc(OC(F)F)cc3)c3[n+]2CCCCC3)c1,0,113.5,0,94.8,0,86.8,0
COc1ccc(C(=O)C(=NNc2ccccc2)c2ccc(OC)cc2)cc1,0,-,-,-,-,-,-
c1ccc2c(c1)OCC(c1csc3ncnc(N4CCCCC4)c13)O2 (centres undefined),0,0,0,65,0,0,-
N#C/C(=C\C=C\c1ccccc1[N+](=O)[O-])c1nc(-c2ccc3c(c2)OCO3)cs1,0,0,0,63,0,0,-
C=CCC[C@H](Cc1ccc(F)cc1)C(=O)OC[C@H](Cc1c[nH]c2ccccc12)NC(=O)[C@H](CC=C)CC(=O)N(CCO)Cc1ccccc1,0,0,0,89.9,0,0,-
CC1(c2ccc(Cl)cc2)NC(=O)CS1 (centres undefined),0,0,0,0,0,-,-
Cn1c(=O)n(CCc2ccccc2)c(=O)c2c1nc1n2CCCN1CCc1ccccc1,0,0,0,64.7,0,0,-
COc1ccc(S(=O)(=O)N/N=c2\oc3c(OC)cccc3cc2S(=O)(=O)c2ccc(C)cc2)cc1OC,0,0,0,0,0,-,-
O=C(N/N=C/c1coc2ccc(Cl)cc2c1=O)c1ccncc1,0,0,0,59.5,0,44.5,63.3
O=C(NC1CCCCCC1)c1cc(S(=O)(=O)N2CCOCC2)ccc1F,0,0,0,0,0,-,-
CCOC(=O)c1ccc(NC(=O)c2cccc(S(=O)(=O)N3c4ccccc4CC3C)c2)s1 (centres undefined),0,0,0,57,0,0,-
N=c1n(CC(=O)c2cccc([N+](=O)[O-])c2)c2ccccc2n1Cc1ccccc1,0,0,0,92.1,0,0,-
COC(=O)c1sc(-c2ccccc2)cc1NC(=O)c1cc(OC)cc(OC)c1,0,0,0,0,0,-,-
O=C(COC(=O)c1cc(Cl)ccc1O)NC(=O)NCc1ccccc1,0,0,0,0,0,-,-
COc1ccc(CCNc2nc(C)nc3c2oc2ccccc23)cc1OC,0,0,0,0,0,-,-
O=C(CSc1nc2ccc(NC(=O)CSc3nnnn3Cc3ccccc3)cc2s1)Nc1ccccc1,0,-,0,50.2,0,0,-
CC(=O)Nc1ccc(S(=O)(=O)NC2=NCN(c3ccc([N+](=O)[O-])cc3)CN2)cc1,0,0,0,63,0,0,-
c1ccc(/N=C2\N=C(Nc3ccccn3)c3ccccc32)nc1,0,103,0,72,0,0,-
O=C(CSc1nc(-c2ccccc2)cs1)Nc1nccs1,0,0,0,59.1,0,0,-
Cc1ccnc2nc(C(=O)OCC(=O)NC3CCCC(C)C3C)nn12 (centres undefined),0,0,0,0,0,-,-
Cc1cc2cc3c(=O)[nH]c(=O)[nH]c3nc2cc1C,-,0,0,53,0,0,-
O=C(NCC1OCCc2ccccc21)c1cc(COc2ccc(F)cc2Cl)on1 (centres undefined),0,0,0,0,0,-,-
CN(C)CCOc1ncnc2c1oc1ccccc12,0,0,0,0,0,-,-
CC1=CC(C)(C)N(S(=O)(=O)c2ccc(F)cc2)c2ccccc21,0,0,0,0,0,-,-
